# Inconclusive results are not listed. Calls of active or inactive are those of the source. Calls follow the shape of the dose curve; as a rule, active = well fitted curve in the direction sought with a large enough effect; inconclusive = small, poorly fitted or top-dose-only effect, or another doubt; inactive = no such curve, though single readings can be large; an effect the other way counts as inactive or inconclusive.
# Columns and labels:
# [1] = qHTS of pediatric cancer cell lines to identify multiple opportunities for drug repurposing: Primary screen for U-2 OS cells (AID 1347096); conditions: U-2 OS viability, CellTiter-Glo luminescence, 48 h; series mostly up to 46 µM; also: nearly all actives have a fitted effect of over 50% in size
# How it was run: (§1)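 Viability after 48 h compound treatment at 37C, 500-1,000 cells/well, read as ATP luminescence with CellTiter-Glo. Primary screens used 11-point (MIPE, 0.78 nM-46 µM) or 8-point (NPC, 0.59 nM-46 µM) final concentrations; follow-up screens used 11-point dilutions.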
# [2] = qHTS of pediatric cancer cell lines to identify multiple opportunities for drug repurposing: Primary screen for Saos-2 cells (AID 1347097); conditions: Saos-2 viability, CellTiter-Glo ATP luminescence, 48 h; series mostly up to 46 µM; also: nearly all actives have a fitted effect of over 40% in size
# How it was run: (§2)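 Luminescence from CellTiter-Glo served as readout of metabolically active cells after 48 h compound exposure. Titrations: MIPE 11-point, from 0.78 nM; NPC 8-point, from 0.59 nM (final). Concentration-response curves came straight from the primary screen.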
# [3] = qHTS of pediatric cancer cell lines to identify multiple opportunities for drug repurposing: Primary screen for SK-N-SH cells (AID 1347098); conditions: SK-N-SH viability, CellTiter-Glo luminescence, 48 h; series mostly up to 57 µM; also: nearly all actives have a fitted effect of over 65% in size
# How it was run: (§3)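 Cells (500-1,000/well) rested 5 h, then received compounds for 48 h; metabolically active cells were measured by CellTiter-Glo luminescence. Final concentrations spanned up to 46 µM (MIPE, 11-point) or 0.59 nM-46 µM (NPC, 8-point) in primary screens, 11-point in follow-ups.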
# [4] = qHTS of pediatric cancer cell lines to identify multiple opportunities for drug repurposing: Primary screen for LAN-5 cells (AID 1347100); conditions: LAN-5 neuroblastoma viability, CellTiter-Glo luminescence, 48 h; series mostly up to 46 µM
# How it was run: as §1
# [5] = qHTS of pediatric cancer cell lines to identify multiple opportunities for drug repurposing: Primary screen for Rh18 cells (AID 1347102); conditions: Rh18 rhabdomyosarcoma viability, CellTiter-Glo luminescence, 48 h; series mostly up to 46 µM; also: nearly all actives have a fitted effect of over 65% in size
# How it was run: as §1
# [6] = qHTS of pediatric cancer cell lines to identify multiple opportunities for drug repurposing: Primary screen for MG 63 (6-TG R) cells (AID 1347105); conditions: MG 63 (6-TG R) viability, CellTiter-Glo, 48 h; series mostly up to 46 µM; also: nearly all actives have a fitted effect of over 50% in size
# How it was run: as §2
# [7] = qHTS of pediatric cancer cell lines to identify multiple opportunities for drug repurposing: Primary screen for NB1643 cells (AID 1347099); conditions: NB1643 neuroblastoma viability, CellTiter-Glo luminescence, 48 h; series mostly up to 46 µM; also: nearly all actives have a fitted effect of over 50% in size
# How it was run: as §2
# [8] = qHTS of pediatric cancer cell lines to identify multiple opportunities for drug repurposing: Primary screen for BT-12 cells (AID 1347101); conditions: BT-12 viability, CellTiter-Glo luminescence, 48 h; series mostly up to 57.3 µM; also: nearly all actives have a fitted effect of over 25% in size
# How it was run: as §3
# [9] = qHTS of pediatric cancer cell lines to identify multiple opportunities for drug repurposing: Primary screen for OHS-50 cells (AID 1347103); conditions: OHS-50 osteosarcoma viability, CellTiter-Glo luminescence, 48 h; series mostly up to 57.3 µM; also: nearly all actives have a fitted effect of over 40% in size
# How it was run: as §3
# [10] = qHTS of pediatric cancer cell lines to identify multiple opportunities for drug repurposing: Primary screen for RD cells (AID 1347104); conditions: RD rhabdomyosarcoma viability, CellTiter-Glo luminescence, 48 h; series mostly up to 46 µM; also: nearly all actives have a fitted effect of over 55% in size
# How it was run: as §2
# Potency is read from the fitted curve at half-maximal effect.
SMILES,Potency [1],Potency [2],Potency [3],Potency [4],Potency [5],Potency [6],Potency [7],Potency [8],Potency [9],Potency [10]
CC1(C)O[C@@H]2C[C@@H]3[C@H]4C[C@@H](F)C5=CC(=O)C=C[C@]5(C)[C@@]4(F)[C@@H](O)C[C@]3(C)[C@]2(C(=O)CO)O1,inactive,inactive,inactive,inactive,inactive,inactive,–,–,–,–
Cc1cn2cc(C(=O)N(C)CCO)cc(N[C@@H]3CCOc4cccc(C)c43)c2n1,inactive,inactive,–,inactive,inactive,inactive,inactive,inactive,inactive,inactive
Cn1cc(-c2ccncc2)c(-c2ccc(OCc3ccc4ccccc4n3)cc2)n1,inactive,11.8 µM (active),inactive,–,inactive,inactive,–,–,3.06 µM (active),–
COc1cc(C(C)C)c2c(c1)S(=O)(=O)N(COc1cc(=O)n3cccc(OCCN4CCCCC4)c3n1)C2=O,inactive,26.4 µM (active),–,–,–,inactive,13.2 µM (active),inactive,–,20.9 µM (active)
CC(C)C[C@H](NC(=O)CNC(=O)c1cc(Cl)ccc1Cl)B(O)O,0.743 µM (active),18.7 µM (active),0.383 µM (active),–,0.235 µM (active),0.235 µM (active),–,–,–,1.32 µM (active)
C=CC(=O)N1CCC[C@@H](n2nc(-c3ccc(Oc4ccccc4)cc3)c3c(N)ncnc32)C1,inactive,11.8 µM (active),–,16.6 µM (active),18.7 µM (active),23.5 µM (active),2.35 µM (active),–,–,–
O=C(Cc1ccc(-c2ccc(OCCN3CCOCC3)cc2)cn1)NCc1ccccc1,3.72 µM (active),0.0148 µM (active),–,–,13.2 µM (active),0.0235 µM (active),0.0833 µM (active),0.0385 µM (active),0.0306 µM (active),0.0526 µM (active)
COc1cc2ncn(-c3cc(OCc4ccccc4C(F)(F)F)c(C(N)=O)s3)c2cc1OC,23.5 µM (active),10.5 µM (active),24.1 µM (active),–,–,7.43 µM (active),–,21.7 µM (active),1.22 µM (active),1.66 µM (active)
CC(C)(C)NC(=O)[C@H]1CN(Cc2cccnc2)CCN1C[C@@H](O)C[C@@H](Cc1ccccc1)C(=O)N[C@H]1c2ccccc2C[C@H]1O,inactive,18.7 µM (active),15.2 µM (active),–,–,–,–,–,19.3 µM (active),1.48 µM (active)
CC(C)(C)OC(=O)Nc1ccc(-c2cc(C(=O)NCCCCCCC(=O)NO)no2)cc1,4.69 µM (active),2.35 µM (active),–,1.66 µM (active),2.35 µM (active),inactive,–,17.2 µM (active),4.32 µM (active),5.26 µM (active)
O=C(O)Cn1nnc(-c2cc(N3CCC(Oc4cc(F)ccc4Br)CC3)no2)n1,inactive,inactive,–,inactive,inactive,inactive,–,inactive,–,–
N#Cc1c(O)c2c(-c3ccc(-c4ccccc4O)cc3)csc2[nH]c1=O,inactive,inactive,–,inactive,inactive,inactive,–,–,–,inactive
COc1ccc(C(=O)CC2(O)C(=O)Nc3c(Cl)ccc(Cl)c32)cc1 (configuration not stated),inactive,2.09 µM (active),–,1.32 µM (active),–,3.72 µM (active),–,3.43 µM (active),4.32 µM (active),5.9 µM (active)
O=C(O)[C@H](Cc1c[nH]c2ccccc12)N1C(=O)c2ccccc2C1=O,inactive,inactive,–,–,inactive,inactive,–,–,–,inactive
O=C(O)CO.[NH2-].[NH2-].[Pt+2],inactive,inactive,–,inactive,inactive,inactive,–,inactive,inactive,inactive
NC(=O)c1cccc2cn(-c3ccc([C@@H]4CCCNC4)cc3)nc12,inactive,–,inactive,–,inactive,inactive,–,inactive,–,–
CCCCc1nc2cc(C=CC(=O)NO)ccc2n1CCN(CC)CC,0.743 µM (active),0.0296 µM (active),–,–,0.0148 µM (active),3.72 µM (active),–,0.193 µM (active),0.153 µM (active),2.09 µM (active)
Cc1ccc(CN2CCNCC2)cc1NC(=O)CNc1ccc(F)c(F)c1,inactive,–,19.2 µM (active),inactive,–,inactive,inactive,inactive,–,inactive
CCc1cc2c(cc1N1CCC(N3CCOCC3)CC1)C(C)(C)c1[nH]c3cc(C#N)ccc3c1C2=O,inactive,–,inactive,–,inactive,inactive,–,inactive,–,inactive
CN(C)CC=CC(=O)Nc1cc2c(Nc3ccc(F)c(Cl)c3)ncnc2cc1O[C@H]1CCOC1,18.7 µM (active),10.5 µM (active),–,7.43 µM (active),14.8 µM (active),14.8 µM (active),–,–,3.06 µM (active),–
C1=CCOCc2cc(ccc2OCCN2CCCC2)Nc2nccc(n2)-c2cccc(c2)OCC1,inactive,5.26 µM (active),–,2.64 µM (active),7.43 µM (active),11.8 µM (active),–,7.69 µM (active),2.17 µM (active),11.8 µM (active)
O=C(O)C1(Cc2cccc(Nc3nccs3)n2)CCC(Oc2cccc(Cl)c2F)CC1 (configuration not stated),inactive,14.8 µM (active),–,–,–,18.7 µM (active),inactive,–,0.544 µM (active),inactive
COc1cc(C(=O)N2CCC(N3CCN(C)CC3)CC2)ccc1Nc1ncc2c(n1)N(C)c1ccccc1C(=O)N2C,inactive,10.5 µM (active),–,–,11.8 µM (active),9.35 µM (active),–,–,7.69 µM (active),–
Cc1cc(CN2CCN(c3c(Br)cnc4nc(-c5ccc(N6CCN(C)CC6)cc5)[nH]c34)CC2)no1,inactive,–,21.5 µM (active),0.418 µM (active),20.9 µM (active),18.7 µM (active),16.6 µM (active),–,30.6 µM (active),26.4 µM (active)

# Reference: PubChem BioAssay (NCATS)
